Screens as filed in PubChem BioAssay.
Only some compounds are listed: those with a hit (about 12% of all), similar ones and a draw of the others.
G9a block = qHTS Assay for Inhibitors of Histone Lysine Methyltransferase G9a. G9a H3K9 monomethylation, AlphaScreen, 2 h. Potency, µM (series often up to 102 µM), usual class: inhibitors. 8.8% of 350,000 active; note: nearly all actives have a fitted effect of over 75% in size
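AlphaScreen detection with an anti-monomethyl H3K9 antibody quantified product after a 2 h room-temperature reaction containing 500 nM biotinylated H3K9 peptide, 20 µM SAM and 20 nM enzyme, which had been preincubated 15 min with compound.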
BAZ2B inh = qHTS Assay for Inhibitors of BAZ2B; Bromodomain adjacent to zinc finger domain protein 2B (Homo sapiens), Q9UIF8; AlphaScreen BAZ2B-H3K14Ac peptide displacement; Potency, µM (highest dose often 114 µM), hits mostly inhibitors; 4.4% of 360,000 active; AID 504333, 2011; note: nearly all actives have a fitted effect of over 60% in size
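AlphaScreen displacement of biotin-H3(5-23)K14Ac peptide (50 nM final) from BAZ2B (50 nM final) in PBS pH 7.4, 0.01% Tween-20; complex preformed 30 min RT, then compounds (top 110 uM) 30 min RT, beads 20 min dark.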
Sfp PPTase inh = qHTS Assay for Inhibitors of Bacillus subtilis Sfp phosphopantetheinyl transferase (PPTase) | 4'-phosphopantetheinyl transferase ffp (Bacillus subtilis), Q9F4F7 | Biochemical Sfp PPTase activity, qHTS | Potency, µM, most hits filed as inhibitors | 3.5% of 310,000 active;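 note: the enzyme is Sfp with the accession as filed and its product quenches rhodamine fluorescence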
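Fluorescence-quenching assay: 15 nM Sfp-PPTase preincubated 15 min at room temperature with compound, then 5 uM rhodamine-CoA and 12.5 uM BHQ-2-labelled YbbR peptide added. Fluorescence (ex 525/em 598 nm) read at start and after 30 min; difference gives rate.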
L3MBTL1 inh = qHTS Assay for the Inhibitors of L3MBTL1 | Lethal(3)malignant brain tumor-like protein 1 (Homo sapiens), Q9Y468 | AlphaScreen L3MBTL1–H3K9me1 peptide binding | Potency, µM (highest dose often 57.1 µM), actives largely listed as inhibitors | 0.66% of 230,000 active; note: nearly all actives have a fitted effect of over 60% in size
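Read-out is AlphaScreen signal from streptavidin donor and nickel chelate acceptor beads (10 ug/mL final each) bridging L3MBTL1 (50 nM) and biotinylated K9-monomethylated H3(1-15) peptide (75 nM), after 30 min compound exposure at room temperature.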
JMJD2A Tudor inh = qHTS Assay for Inhibitors of JMJD2A-Tudor Domain; Lysine-specific demethylase 4A (Homo sapiens), O75164; AlphaScreen JMJD2A-Tudor / H3K4me3 peptide binding; Potency, µM (titrated, usually from 114 µM), actives largely listed as inhibitors; 4.4% of 390,000 active; AID 504339, 2011; note: nearly all actives have a fitted effect of over 50% in size
HP1b chromo inh = HTS for Inhibitors of HP1-beta Chromodomain Interactions with Methylated Histone Tails. Chromobox protein homolog 1 (Homo sapiens), P83916. AlphaScreen HP1-beta / biotin-H3K9me3 peptide binding. Potency, µM (top dose mostly 114 µM), usual class: inhibitors. 0.56% of 390,000 active; note: nearly all actives have a fitted effect of over 70% in size
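HP1-beta protein (50 nM final) preincubated 30 min at room temperature with biotinylated H3(1-18)K9me3 peptide (50 nM) in PBS pH 7.4, 0.01% Tween-20, then compound added for 30 min. AlphaScreen streptavidin donor/nickel chelate acceptor beads (10 ug/mL final), 30 min dark, luminescence read.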
A number is an active result; . = inactive; ? = inconclusive; / = not tested or not shown; [ ] = dose if it differs, or a comment. Calls come from the whole dose curve; as a rule, active = well fitted curve in the direction sought with a large enough effect; inconclusive = small, poorly fitted or top-dose-only effect, or another doubt; inactive = no such curve, though single readings can be large; an effect the other way counts as inactive or inconclusive.

SMILES | G9a block | BAZ2B inh | Sfp PPTase inh | L3MBTL1 inh | JMJD2A Tudor inh | HP1b chromo inh
O=C(Nc1nnc(C2CCCCC2)s1)C1CCN(C(=O)c2ccco2)CC1 | / | / | / | / | . | .
Cn1cc(CC(=O)NCCCN2CCCC2=O)c2ccccc21 | . | . | . | . | . | .
CCN(CC)C(=O)CSc1nc(-c2ccccc2)cc(-c2ccc(OC)cc2)c1C#N | . | . | / | / | . | .
OCC1O[C@H]([S-])[C@H](O)[C@@H](O)[C@@H]1O.[Au+] (stereo partly specified) | 0.21µM | / | / | / | / | /
COc1ccc(/C(O)=C2/C(=O)C(=O)N(CCCN3CCOCC3)C2c2ccc(OC)cc2)cc1 (stereo unspecified) | / | . | . | . | . | .
Clc1cccc(N2CCN(c3nc4ccccc4c4nc(-c5ccccc5)nn34)CC2)c1 | . | . | / | / | . | .
Fc1ccccc1COc1cccc(/C=N/n2cnnc2)c1 | . | / | . | . | . | .
COc1ccc(-c2noc(CC(=O)N(C)c3cccc(C)c3)n2)cc1 | . | . | / | / | . | .
O=C(c1ccco1)N1CCN(/C=C2\Nc3ccccc3C(=O)N2c2ccc(F)cc2)CC1 | / | / | / | / | . | .
CCn1nc(C(=O)Nc2ccc(S(=O)(=O)Nc3nccs3)cc2)c2ccccc2c1=O | ? | ? | . | / | . | .
COC(=O)c1ccccc1NC(=O)c1nc(-c2ccc(C)cc2)n2c1CCCCC2 | . | . | / | / | . | .
CC(=O)N[C@@H](C=O)[C@@H](O)[C@H](O)[C@H](O)CO | . | / | . | / | / | /
CC1CN(CCOCCOc2ccccc2-c2ccccc2)CC(C)O1 (stereo unspecified) | 1.8µM | 22µM | 45µM | . | 10µM | ?
CC(C)=CCC/C(C)=C/C(N)=O | . | . | ? | . | . | .
CCOC(=O)N1CCC(NC(=O)CSCc2nc(-c3ccc(OC)c(OC)c3)oc2C)CC1 | . | . | . | . | . | .
CCCCCCCCC(=O)N/N=C/c1ccccn1 | . | . | . | . | . | .
O=C(CC1C(=O)NCCN1Cc1ccccc1)NC1CCCCCC1 (stereo unspecified) | . | . | . | / | . | .
Cc1cccc(OCC(=O)Nc2ccncc2)c1C | / | . | . | . | . | .
COc1ccc2cccc(N3CCN(CCNC(=O)c4ccc(F)cc4)CC3)c2c1 | / | / | . | / | / | /
CCCc1ccc(O)c(N=Cc2cc(Br)cc(OCC)c2O)c1 | 5.62µM | ? | . | / | ? | .
CCCS(=O)(=O)N1CC(=O)N(c2ccc(Cl)cc2)C(C)(C(=O)NC2CCCC2)C1 (stereo unspecified) | . | . | / | / | . | .
CC(CCc1ccccc1)NCc1cccc2ccccc12 (stereo unspecified) | ? | .[0.457 µM] | . | . | 25.1µM | .
O=[N+]([O-])c1cc([N+](=O)[O-])c2nonc2c1Nc1ccc(O)cc1 | 11µM | ? | ? | . | 50µM | ?
COCCN1C=C2C(=O)C(C)(OC(=O)CCC(=O)OC)C(=O)C(Br)=C2C=C1c1ccc(OC)cc1 (stereo unspecified) | / | / | . | / | ? | .
C=CCN(C(=O)Cn1c(C(=O)OC)cc2oc(C)cc21)c1ccccc1 | 45µM | . | ? | . | . | .
SMILES | G9a block | BAZ2B inh | Sfp PPTase inh | L3MBTL1 inh | JMJD2A Tudor inh | HP1b chromo inh
[C-]#[N+]c1cc(-c2ccncc2)c(C)[nH]c1=O | . | / | . | / | / | /
O=C1CCCc2c1cc(C(=O)Nc1ccc(Br)cn1)c(=O)n2-c1ccccc1 | .[12.7 µM] | . | ? | . | 79µM | .
Cc1ccc(C(=O)Nc2ccc(O)cc2C(=O)O)cc1C | ? | 79.4µM | . | / | ? | .
Cc1ccc(C)c(CN2C(=O)c3ccccc3Sc3ccc(C(=O)NCc4ccc5c(c4)OCO5)cc32)c1 | . | . | / | / | . | .
CCNC(=S)Nc1cc2oc3ccccc3c2cc1OC | 25.1µM | . | . | / | ? | .
N#CC(C#N)=C1C=CC=CN1/C(=C\c1ccco1)C(=O)c1ccc(-c2ccccc2)cc1 | . | ? | . | . | . | .
O=S(=O)(c1ccc(OCC(O)CN2CCN(c3ccc(F)cc3)CC2)cc1)N1CCOCC1 (stereo unspecified) | . | . | . | . | . | .
O=C(NNc1nc(-c2ccc(F)cc2)cs1)c1ccccc1 | 22µM | . | 50µM | / | . | ?
CCOC(=O)C1CCCN(Cc2nc(N)nc(Nc3ccc(OC)cc3)n2)C1 (stereo unspecified) | .[12.7 µM] | ? | . | / | 20µM | .
CCC(C)Sc1cc(-c2nc3ccccn3c2NC2CCCCC2)ccc1OC (stereo unspecified) | .[2.33 µM] | ? | / | . | 79µM | .
O=[N+]([O-])c1ccc(S(=O)(=O)NCCc2ccncc2)cc1 | ? | . | . | . | . | .
O=S(=O)(Nc1cccc(-c2nnco2)c1)c1ccc(Cl)cc1 | / | . | . | . | . | .
Cc1ccc(S(=O)(=O)N2CCc3cc(C(=O)Nc4ccc(C)c(C)c4)ccc32)cc1 | . | . | / | / | . | .
Oc1cccc(C(Nc2nccs2)c2ccc3cccnc3c2O)c1 (stereo unspecified) | ? | 28µM | . | ? | 32µM | ?
CC(=O)C1=C(C)N(Cc2ccccc2)C(=O)N[C@@H]1c1cccc(C(F)(F)F)c1 | 50µM | . | . | . | . | .
CCOC(=O)OCC1OC(CCc2ccccc2)CCC1Oc1ccc(OC)cc1 (stereo unspecified) | / | / | . | / | / | /
O=C(N/N=C/c1ccccc1[N+](=O)[O-])c1ccc(CN2CCOCC2)cc1 | . | . | . | . | . | .
C#CCOCCOCCOCCNc1nc(N2CCN(C(=O)[C@H](CCC(=O)O)n3cc(C(N)CO)nn3)CC2)nc(N2CCN(C(=O)[C@H](Cc3cc4ccccc4[nH]3)n3cc(C(N)[C@H](C)CC)nn3)CC2)n1 (stereo partly specified) | .[12.7 µM] | 50µM | ? | ? | 45µM | .
CCCN1C(=O)C(O)(CC(=O)c2cccc(OC)c2)c2ccccc21 (stereo unspecified) | .[12.7 µM] | 56µM | . | / | ? | .
O=C(Nc1cccc(Cl)c1)c1ccccc1 | .[12.7 µM] | . | / | . | . | .
CC1=C(C(=O)OCc2ccccc2)C(c2ccc(-c3ccccc3)cc2)NC(=O)N1CCCCCC(=O)O (stereo unspecified) | 35µM | 50µM | . | . | ? | .
c1ccc(-n2cnc3cc(NCc4cccs4)ccc32)cc1 | .[2.33 µM] | 50µM | . | . | 56µM | .
COCCCNC(=O)c1cn(C)c(=O)c2cc(OC)c(OC)cc12 | .[2.33 µM] | . | . | . | . | .
O=C(C1CCN(C2CC(=O)N(c3cccc(Cl)c3)C2=O)CC1)N1CCCCCC1 (stereo unspecified) | 10µM | . | . | .[11.4 µM] | . | .
